The values below come from PubChem BioAssay.

Activity calls are given as the source filed them. Unless noted, how the calls were made is not given here.

For assay [1], the system named is Wnt5a (protein binding on small-molecule microarray). In words: small molecules binding Wnt5a protein – biophysical, small-molecule microarray, 635/667 nm fluorescence, primary screen (AID 1142).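 Further: fluorescence read at 667 nm with signal to noise per printed feature.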 The note with it: 635 nm fluorescence, higher = more signal.
The nature of assay [2]: ATP-based viability of Huh7 replicon cells – cell-based, CellTiter-Glo luminescence, basal, 48 h, cytotoxicity control for HCV replication inhibitor project, primary screen (AID 1143).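 Further: Huh7 hepatoma cells carrying a hepatitis C replication reporter with no stimulus; test concentration not given here.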 The note with it: higher = more signal, called active from +8 up or from −8 down. In general terms: Replicon systems follow genome replication, usually without infectious particles.
Assay [3] can be described thus: Pseudomonas biofilm growth suppression – PAO1 strain, BacTiter-Glo luminescence, LB-PBS, primary screen (AID 1144). To be noted: P. aeruginosa PAO1 biofilm, 12 h, higher = more signal.
Assay [4] can be described thus: basal CRE-LacZ reporter activity in PC12 – cell-based, unstimulated, primary screen (AID 1145). To be noted: no forskolin, luminescence, 4.5 h, higher = more signal, called active from +8 up or from −8 down.
Assay [5] can be described thus: forskolin-driven CRE-LacZ activity in PC12 – cell-based, CRE-LacZ reporter, forskolin-stimulated, primary screen (AID 1146).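 Further: PC12 cells with 6xCRE LacZ reporter stimulated by forskolin 10 µM; beta-galactosidase reporter signal reflecting CREB driven transcription.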 To be noted: luminescence, 4.5 h, higher = more signal, called active from +8 up or from −8 down.
Assay [6] has as its target Streptavidin (Streptomyces avidinii) (UniProt P22629). Put plainly: compounds binding control protein streptavidin – biophysical, small-molecule microarray, 635/667 nm fluorescence, artefact control for SMM compound annotation, primary screen (AID 1147).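 Further: signal reflects streptavidin binding to arrayed compounds as a control protein.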 The note with it: higher = more signal.
Assay [7] can be described thus: probe aInhba binding on compound microarray – biochemical, small-molecule microarray, 635/667 nm fluorescence, primary screen (AID 1148).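 Further: score merges 667nm spot fluorescence with signal-to-noise for antibody binding to printed compounds.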 To be noted: higher = more signal.
Assay [8] concerns the target Torsin-1A (Homo sapiens) (UniProt O14656). In words: TOR1A wild-type binding on microarray – cell lysate, small-molecule microarray, lysate, 635/667 nm, primary screen (AID 1149). The note with it: COS7 hTOR1A-WT lysate, 635 nm fluorescence, higher = more signal.
Assay [9] shares this target. In words: torsin A mutant lysate binding on microarrays – cell lysate, small-molecule microarray, COS7 lysate, 635/667 nm fluorescence, primary screen (AID 1150).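 Further: score pools 667 nm emission and signal to noise measuring lysate protein binding.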 The note with it: COS7 hTOR1A mutant lysate, 635 nm fluorescence, higher = more signal.
In assay [10] the test system is Sonic hedgehog protein (Shh). Put plainly: Sonic hedgehog microarray binding compounds – biochemical, small-molecule microarray, 635/667 nm fluorescence, primary screen (AID 1151).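 Further: Shh protein binding to compounds spotted on small-molecule microarray slides; score combines spot fluorescence intensity with signal-to-noise across triplicate slides.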 To be noted: 635 nm fluorescence, higher = more signal.
The nature of assay [11]: optical density shifts of acrAB sulA E. coli – strain DRC41, OD650, 48 h, E. coli filamentation inducer project, primary screen (AID 1152).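 Further: E. coli MC1000 strain DRC41 lacking acrAB efflux pump and sulA.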 To be noted: higher = more signal, called active from +8 up or from −8 down.
Assay [12] can be described thus: probe aLefty1 binding on compound microarray – biochemical, small-molecule microarray, 635/667 nm fluorescence, primary screen (AID 1153).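 Further: score merges spot fluorescence with signal-to-noise ratio from the scanned slide images.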 The note with it: higher = more signal.
The nature of assay [13]: plasmodial surface anion channel blockers, osmotic lysis – cell-based, P. falciparum Indochina, OD700, 1 h, primary screen (AID 1154). The note with it: P. falciparum Indochina infected RBC osmotic lysis, higher = more signal, called active from +8 up or from −8 down.
Assay [14] can be described thus: plasmodial surface anion channel blockers, osmotic lysis – cell-based, P. falciparum Indochina, OD700, 2 h, primary screen (AID 1155).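 Further: lysis reports solute entry through the parasite surface anion channel PSAC.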 To be noted: P. falciparum Indochina infected erythrocytes, higher = more signal, called active from +8 up or from −8 down.
Assay [15] can be described thus: changes in parasitized red cell lysis, either direction – P. falciparum Indochina, OD700, 3 h, PSAC antagonist project, primary screen (AID 1156). To be noted: P. falciparum-infected erythrocytes, osmotic lysis, higher = more signal, called active from +8 up or from −8 down.
The nature of assay [16]: plasmodial surface anion channel blockers, osmotic lysis – cell-based, P. falciparum Indochina, OD700, 18 h, primary screen (AID 1157). The note with it: P. falciparum Indochina infected erythrocytes, osmotic lysis OD700, 18 h; higher = more signal, called active from +8 up or from −8 down.
Assay [17] in a line: S6 kinase pathway phospho-S6 level changes – cell-based, A549, cytoblot, luminescence, serum-stimulated, primary screen (AID 1158).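 Further: serum-stimulated A549 lung adenocarcinoma cells; signal is phosphorylated S6 detected by cytoblot immunostaining with HRP secondary.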 To be noted: 5 h, higher = more signal.
In assay [18] the target is NADPH oxidase 2 (Homo sapiens) (UniProt P04839). Put plainly: compounds shifting NOX2 Amplex Red fluorescence – cell-based, HEK293-NOX2, PMA-stimulated, NOX inhibitor project, primary screen (AID 1159). Further: test concentration not given here. To be noted: 45 min, higher = more signal, called active from +8 up or from −8 down.
Chain of NADPH oxidase 2 (Homo sapiens) (P04839 whole entry, looked up): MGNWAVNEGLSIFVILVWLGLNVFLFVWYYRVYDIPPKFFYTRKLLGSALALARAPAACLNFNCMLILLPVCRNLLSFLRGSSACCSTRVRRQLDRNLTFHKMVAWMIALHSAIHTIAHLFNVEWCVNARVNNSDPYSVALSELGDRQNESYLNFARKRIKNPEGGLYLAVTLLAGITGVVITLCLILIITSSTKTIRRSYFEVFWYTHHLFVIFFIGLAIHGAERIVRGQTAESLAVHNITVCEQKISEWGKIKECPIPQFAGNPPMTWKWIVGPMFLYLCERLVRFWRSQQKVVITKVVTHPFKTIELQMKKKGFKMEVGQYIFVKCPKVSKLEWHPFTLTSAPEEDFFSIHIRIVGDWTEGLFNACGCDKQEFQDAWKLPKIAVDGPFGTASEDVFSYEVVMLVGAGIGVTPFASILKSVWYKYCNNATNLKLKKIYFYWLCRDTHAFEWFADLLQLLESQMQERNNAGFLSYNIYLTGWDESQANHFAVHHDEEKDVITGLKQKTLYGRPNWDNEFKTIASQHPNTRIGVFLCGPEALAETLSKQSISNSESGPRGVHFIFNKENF
Assay [19] has as its target NADPH oxidase 4 (Homo sapiens) (UniProt Q9NPH5). Put plainly: compounds shifting NOX4 Amplex Red fluorescence – cell-based, HEK293-NOX4, tetracycline-induced, NOX inhibitor project, primary screen (AID 1160). The note with it: HEK293-NOX4, Amplex Red H2O2 fluorescence, 45 min; higher = more signal, called active from +8 up or from −8 down.
The target of assay [20] is NADPH oxidase 5 (Homo sapiens) (UniProt Q96PH1). In words: compounds shifting NOX5 Amplex Red fluorescence – cell-based, HEK293-NOX5, NOX inhibitor project, primary screen (AID 1161). The note with it: HEK293-NOX5, ionomycin, 45 min, higher = more signal.
Chain of NADPH oxidase 5 (Homo sapiens) (Q96PH1 whole entry, looked up): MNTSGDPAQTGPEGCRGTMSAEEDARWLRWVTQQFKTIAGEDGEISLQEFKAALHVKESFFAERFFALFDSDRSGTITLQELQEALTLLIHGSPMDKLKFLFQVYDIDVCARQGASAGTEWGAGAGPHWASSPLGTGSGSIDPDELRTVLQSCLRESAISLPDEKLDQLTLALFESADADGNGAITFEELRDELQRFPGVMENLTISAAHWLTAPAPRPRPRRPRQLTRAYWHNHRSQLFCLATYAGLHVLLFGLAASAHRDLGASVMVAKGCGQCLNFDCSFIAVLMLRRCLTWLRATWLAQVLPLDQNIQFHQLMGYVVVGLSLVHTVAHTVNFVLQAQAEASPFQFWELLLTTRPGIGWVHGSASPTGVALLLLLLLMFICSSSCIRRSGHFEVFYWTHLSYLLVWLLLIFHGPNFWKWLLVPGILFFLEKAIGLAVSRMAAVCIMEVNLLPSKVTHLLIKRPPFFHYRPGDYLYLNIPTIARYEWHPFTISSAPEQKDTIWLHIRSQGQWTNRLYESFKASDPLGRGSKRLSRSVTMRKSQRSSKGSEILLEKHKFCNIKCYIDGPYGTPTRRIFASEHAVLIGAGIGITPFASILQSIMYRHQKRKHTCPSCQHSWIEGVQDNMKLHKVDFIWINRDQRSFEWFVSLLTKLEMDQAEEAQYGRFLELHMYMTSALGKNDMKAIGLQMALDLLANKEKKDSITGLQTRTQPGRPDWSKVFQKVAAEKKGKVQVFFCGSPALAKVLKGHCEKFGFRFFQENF

Chain of Torsin-1A (Homo sapiens) (O14656 whole entry, looked up): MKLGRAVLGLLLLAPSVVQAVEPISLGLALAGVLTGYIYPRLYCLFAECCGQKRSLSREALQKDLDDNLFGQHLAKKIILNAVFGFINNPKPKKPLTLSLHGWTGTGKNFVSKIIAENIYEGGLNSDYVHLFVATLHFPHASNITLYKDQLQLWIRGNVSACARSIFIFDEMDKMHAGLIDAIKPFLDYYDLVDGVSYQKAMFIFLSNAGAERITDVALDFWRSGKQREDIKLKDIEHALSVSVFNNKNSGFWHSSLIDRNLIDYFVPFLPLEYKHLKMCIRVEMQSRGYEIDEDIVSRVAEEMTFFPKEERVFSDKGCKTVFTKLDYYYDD
Chain of NADPH oxidase 4 (Homo sapiens) (Q9NPH5 whole entry, looked up): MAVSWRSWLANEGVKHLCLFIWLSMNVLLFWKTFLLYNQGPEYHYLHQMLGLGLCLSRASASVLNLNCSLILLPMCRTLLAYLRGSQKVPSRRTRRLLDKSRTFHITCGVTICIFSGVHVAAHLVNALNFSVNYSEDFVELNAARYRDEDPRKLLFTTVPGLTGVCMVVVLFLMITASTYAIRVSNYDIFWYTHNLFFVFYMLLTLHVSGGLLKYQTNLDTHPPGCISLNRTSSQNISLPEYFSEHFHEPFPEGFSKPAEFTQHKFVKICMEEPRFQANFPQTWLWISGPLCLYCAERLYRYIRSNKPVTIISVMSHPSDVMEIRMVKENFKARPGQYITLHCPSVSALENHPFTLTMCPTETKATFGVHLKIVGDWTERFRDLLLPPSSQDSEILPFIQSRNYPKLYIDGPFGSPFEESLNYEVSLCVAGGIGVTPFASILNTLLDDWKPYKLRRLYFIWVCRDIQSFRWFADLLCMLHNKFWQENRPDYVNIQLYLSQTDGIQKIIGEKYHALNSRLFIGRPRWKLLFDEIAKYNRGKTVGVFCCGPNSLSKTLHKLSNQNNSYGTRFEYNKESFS
Chain of Streptavidin (Streptomyces avidinii) (P22629 whole entry, looked up): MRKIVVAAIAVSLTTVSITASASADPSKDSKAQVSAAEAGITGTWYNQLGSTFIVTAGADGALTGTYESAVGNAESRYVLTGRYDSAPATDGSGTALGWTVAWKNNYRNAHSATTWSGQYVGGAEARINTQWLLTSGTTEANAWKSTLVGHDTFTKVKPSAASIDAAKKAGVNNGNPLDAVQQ

For the compound `C#CCCCON=C1[C@H]2CCn3c(=O)n(Cc4cc5c(cc4Cl)OCO5)c(=O)n3[C@H]2[C@H](O)[C@@H]2O[C@H]12`, the composite z-score in [1] is 0.272; in assay [6] it was 0.23; in assay [7], -0.0375; with Torsin-1A (Homo sapiens) [8] it was 0.0703; with Torsin-1A (Homo sapiens) [9], 0.248; in assay [10], 1.08. This compound also displayed a composite z-score in [12] of -0.101. For the same compound, the z-score was 0.256 (inactive) in [2]; -0.55 (inactive) in [3]; -0.207 (inactive) in assay [4]; 0.959 (inactive) in [5]; -0.248 (inactive) in assay [11]; 0.649 (inactive) in [13]. In addition, the z-score was 0.581 (inactive) in assay [14]; 0.579 (inactive) in assay [15]; 0.035 (inactive) in assay [16]; -0.345 in [17]; -0.331 (inactive) in [18]; 0.367 (inactive) in [19]. Moreover, in [20], the z-score is -0.275.

For `COC(=O)[C@H](CCSC)NC(=O)CC=C[C@@H](C)CO`, the composite z-score in assay [1] is 0.848; in assay [6], -1.27; in assay [7] it was -0.128; in the assay with Torsin-1A (Homo sapiens) [8], 3.29; in the assay with Torsin-1A (Homo sapiens) [9] it was 3.16; in assay [10], 2.18. The composite z-score in [12] was -0.101. Further, the z-score in assay [2] is -0.62 (inactive); in assay [3], -0.449 (inactive); in assay [4], 0.75 (inactive); in assay [5], 0.118 (inactive); in assay [11], 0.193 (inactive); in assay [13], 0.291 (inactive). In addition, the z-score in assay [14] is 0.317 (inactive); in assay [15], -0.0396 (inactive); in [16], -0.167 (inactive); in [17], 0.81; in [18], 1.58 (inactive); in [19], -1.2 (inactive). Besides, the z-score in assay [20] was found to be 0.613.

As to `O=C1C[C@H](c2ccccc2)[C@H](c2ccc(Br)cc2)O1`, the composite z-score in assay [1] is 0.0974; in [6] it was 0.521; in assay [7], -0.128; with Torsin-1A (Homo sapiens) [8] it was -0.0753; with Torsin-1A (Homo sapiens) [9], -0.022; in assay [10] it was 0.212. The composite z-score in assay [12] was -0.464. Further, the z-score is -1.52 (inactive) in assay [2]; -1.42 (inactive) in assay [3]; 0.375 (inactive) in assay [4]; -0.0385 (inactive) in assay [5]; -1.16 (inactive) in [11]; -0.142 (inactive) in assay [13]. Also, the z-score is -1.13 (inactive) in assay [14]; -0.0291 (inactive) in [15]; -1.6 (inactive) in assay [16]; 1.61 in assay [17]; 0.146 (inactive) in [18]; -0.255 (inactive) in assay [19]. The z-score in [20] was -0.446.

With `CCOC(=O)CCN1C(=O)[C@H]2[C@H]3[C@H](O)[C@H](O)CC(=NOCC=C(C)CCC=C(C)C)[C@H]3CC[C@H]2C1=O`, the composite z-score in assay [1] is 0.0888; in assay [6], 0.344; in [7], 0.12; in the assay with Torsin-1A (Homo sapiens) [8], 0.703; with Torsin-1A (Homo sapiens) [9], 0.355; in [10] it was -0.423. The compound further displayed a composite z-score in assay [12] of 0.148. In addition, the z-score is -0.148 (inactive) in assay [2]; 1.18 (inactive) in [3]; 0.153 (inactive) in assay [4]; 0.462 (inactive) in [5]; 1.04 (inactive) in assay [11]; 1.09 (inactive) in [13]. The z-score is 0.887 (inactive) in assay [14]; 1.25 (inactive) in assay [15]; 0.378 (inactive) in assay [16]; 0.199 in [17]; -4.23 (inactive) in assay [18]; 0.943 (inactive) in assay [19]. For the same compound, the z-score in [20] is 0.546.

Consider `CC(=O)OC[C@H]1O[C@H](CC=NO[C@@H](C)c2cc(-c3c(C)cc(C)cc3C)no2)C=C[C@@H]1OC(C)=O`, for which the composite z-score in assay [1] was -0.184; in [6] it was 0.897; in [7], -0.175; in the assay with Torsin-1A (Homo sapiens) [8], 0.213; with Torsin-1A (Homo sapiens) [9], -0.31; in assay [10], 0.0602. The compound further gave a composite z-score in assay [12] of -0.101. The z-score was 0.125 (inactive) in assay [2]; -0.176 (inactive) in [3]; 0.173 (inactive) in assay [4]; 0.481 (inactive) in assay [5]; 0.11 (inactive) in assay [11]; 2.12 (inactive) in assay [13]. For the same compound, the z-score in [14] was 0.629 (inactive); in [15] it was 1.12 (inactive); in assay [16], 0.343 (inactive); in assay [17], -0.194; in assay [18], -1.27 (inactive); in [19], -0.444 (inactive). Moreover, the z-score in [20] was -2.99.
